# Assay results as given in the supplement of paper PMC3414501.
# Structures can show the parent of a compound that is named as a salt. Values without a mark were called inactive. Rule as the data show it: active = 2 or more and inactive = the rest.
# Tested on: S. cerevisiae BY4741 (wild-type), vegetative growth in YPD
# Assay: growth sensitivity score (doubling time z-score vs DMSO controls); higher = slower growth, strongly negative scores also mark growth inhibition (complete suppression), active = hit call of the paper
# In short: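 Rich medium in microtiter plates was seeded with Saccharomyces cerevisiae strains BY4741 and AD1-9 at an OD600 of 0.065, and compounds were added as a 1:100 dilution of DMSO stock. A Tecan GENios reader recorded optical density every 15 min for 24 hours, with eight solvent-only wells in each experiment. Average doubling time was the time to reach a set generation point divided by generation number. The growth sensitivity score was the compound mean minus the solvent-only mean, divided by the solvent-only standard deviation.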
row,Compound,growth sensitivity score
1,"CN(CCOc1ccc(CC2SC(=O)NC2=O)cc1)c1ccccn1 (stereo not drawn) [Rosigltazone hydrochloride] (stock concentration (mM, diluted 1:100): 8.2)",2.48 (active)
2,"CCc1ccc(CCOc2ccc(CC3SC(=O)NC3=O)cc2)nc1 (stereo not drawn) [Pioglitazone hydrochloride] (stock concentration (mM, diluted 1:100): 9.1)",-0.08
3,"CC12CC3CC(C)(C1)CC(N)(C3)C2 [Memantine hydrochloride] (stock concentration (mM, diluted 1:100): 8.3)",-0.66
4,"O=C1N[C@H](C(=O)O)CS1 [Procysteine] (stock concentration (mM, diluted 1:100): 10)",-0.31
5,"CC(C)Oc1ccc2c(=O)c(-c3ccccc3)coc2c1 [Ipriflavone] (stock concentration (mM, diluted 1:100): 10)",-0.15
6,"COc1cccc2c1C(=O)c1c(O)c3c(c(O)c1C2=O)C[C@@](O)(C(=O)CO)C[C@@H]3O[C@H]1C[C@H](N)[C@@H](O)[C@H](C)O1 [Epirubicin hydrochloride] (stock concentration (mM, diluted 1:100): 9.4)",11.8 (active)
7,"N#Cc1ccc(C(c2ccc(C#N)cc2)n2cncn2)cc1 [Letrozol] (stock concentration (mM, diluted 1:100): 10)",-0.45
8,"O=C(NCCN1CCOCC1)c1ccc(Cl)cc1 [Moclobemide] (stock concentration (mM, diluted 1:100): 10)",-0.18
